This note sets out measurements from ChEMBL document CHEMBL3988442, “University of Dundee, Small-Polar-MMV Screening Library” (2021).

The structures appear in SMILES notation. About 440 (0.52%) of roughly 85,000 compounds showed an effect of 50% or more. Shown is part of a subset that was picked to be rich in strong results.

The assay can be described thus: In vitro enzyme assay to detect hydrolysis of chlorophenol red-beta-D-[…] directly proportional to the number of Toxoplasma stably expressing beta-galactosidase. Type of assay: functional, organism-based, Toxoplasma gondii. On the set-up: scale not given: in the data most compounds retested in dose-response had high values.

In the case of `CC(C1CCN(Cc2c[nH]cn2)CC1)N1CCCC1` (stereo not given), under “50 µM”, the “Percent Effect” value is listed as 21.18%. Still for that read-out and setting: to `CNS(=O)(=O)c1c[nH]cn1` belongs -8.669%.

For `Cc1[nH]c2ccccc2c1-c1ccnc(N[C@@H](C)CO)n1`, the “Percent Effect” value (10 µM) came out at 58.12%. On the same count and under the same terms, to `CC(NC(=O)NCCOc1ccc(Cl)cc1)c1nncn1C` (stereo not given) belongs 2.548%; to `CCC(C#N)NC(=O)c1ccc(Oc2cccnc2)cc1` (stereo not given), -3.821%; to `Clc1ccccc1C1(c2ccnc(C3CC3)n2)CCNCC1`, 61.01%.

In the case of `Cl.c1csc(-c2noc(C3CNC3)n2)c1`, the “Percent Effect” value (10 µM) was found to be 42.66%. In the case of `CCOc1ccc2ccccc2c1CNCC1CCS(=O)(=O)C1.Cl` (stereo not given), under “10 µM”, the “Percent Effect” value is on record as -7.781%.

For `C1CC(C2CNC2)CO1` (stereo not given), the “Percent Effect” value (50 µM) is reported as 5.994%.

With `CCn1nc(C)c(NC(=O)c2nnn(Cc3ccccc3)c2OC)c1C`, the “Percent Effect” value (10 µM) is 55.69%. The same measure, in the same setting: to `O=C(CC1CCCC1)N1C[C@H](OCc2ccncc2)[C@H]2OCCC[C@H]21.O=C(O)C(F)(F)F` belongs -2.876%. As for `CCN(CC)C(=O)CN(C)C(=O)Cc1cccc(F)c1`, under “50 µM”, the “Percent Effect” value came out at 1.744%. As for `C=C/C=c1\c(=C/C)oc2c(NCc3ccccc3)ncnc12`, the “Percent Effect” value (10 µM) is 26.91%.

On to `NC(=O)C1CN(c2ccc3cccc(Br)c3n2)CCO1` (stereo not given), for which the “Percent Effect” value (50 µM) is on record as -8.237%.

`Cc1nc2ccccc2nc1NCc1cccc(OCC2CCCO2)c1` (stereo not given): the “Percent Effect” value (10 µM) is reported as 17.15%. For the compound `CCCNC(=O)C1=NN(C)C(=O)CC1`, the “Percent Effect” value (50 µM) is -13.89%. `CC(CNC(=O)c1cccc(OC(F)F)c1)N(C)C` (stereo not given): the “Percent Effect” value (50 µM) came to -0.9989%. `Cc1ccc(NC(=O)CN(C)C2CC[S+]([O-])CC2)cc1` (stereo not given): the “Percent Effect” value (50 µM) was -6.954%. In the case of `Cc1nc(N2CCN(C(=O)c3ccccc3)CC2)c2c(n1)c(C)nn2C`, the “Percent Effect” value (10 µM) is reported as -7.412%. The same measure, in the same setting: to `CC(C)n1nc2c(cc1=O)CN(c1ncnc3ccsc13)CC2` belongs 9.432%.

Consider `CCC=C(C)C(=O)NCC(C)N1CCN(CC)CC1` (stereo not given), for which, under “50 µM”, the “Percent Effect” value is reported as 11.7%. `CCN1CCc2nc(NC(=O)c3cc(Br)c[nH]3)sc2C1`: under “50 µM”, the “Percent Effect” value was -7.995%. Same read-out and setting: in the case of `CC(N)c1nnc2ccccn12` (stereo not given) it was 17.22%; in that of `CNc1cccnc1N(C)C`, 57.74%. Still for that read-out and setting: in the case of `NC(=O)CN1CCn2cccc2C1c1ccccc1` (stereo not given) it was -16.03%. As to `NC1CCN(C(=O)C2CCCC2)C1` (stereo not given), the “Percent Effect” value (50 µM) is on record as 2.86%.

For the compound `CCn1c(SCC(N)=O)nnc1-c1cccnc1`, for the setting “50 µM”, the “Percent Effect” value is -5.033%.

Take `CCCc1nc(Nc2cccc(C(N)=O)c2)c2c(n1)c(C)nn2CC`: the “Percent Effect” value (10 µM) is on record as 20.54%. `CCc1cc(=O)[nH]c(-c2ccc(NCCC(C)O)nc2)n1` (stereo not given): the “Percent Effect” value (10 µM) is on record as 3.239%. In the case of `CN(C)CC(=O)NC(C)(C(N)=O)c1cccc(Cl)c1` (stereo not given), where the note is “50 µM”, the “Percent Effect” value is listed as 2.258%. Still for that read-out and setting: in the case of `NC(=O)[C@@H]1Cc2ccccc2CO1` it was 9.404%; in that of `OC1(c2ccccc2Cl)CCNCC1`, 6.16%. On to `CNC(=O)[C@@H]1CSCN1c1ccc(C(F)(F)F)cn1`, for which the “Percent Effect” value (50 µM) came out at 98.68%. For `COCCC1(CN2CCCC(C(N)=O)C2)CCC1` (stereo not given), the “Percent Effect” value (50 µM) worked out at -0.683%.

`Cc1cc(C)c(C(=O)NC2CCCc3nc(N(C)C)ncc32)cc1C` (stereo not given): the “Percent Effect” value (10 µM) came out at 19.3%. In the case of `N#Cc1ccc(CN)c(F)c1`, for the setting “50 µM”, the “Percent Effect” value came out at 29.17%. As for `CC(N)C1(N2CCOCC2)CCCC1` (stereo not given), the “Percent Effect” value (50 µM) was -11.55%. Regarding `Cc1ccc(-c2cc(C(=O)NCCC3=CCCCC3)[nH]n2)o1`, the “Percent Effect” value (10 µM) amounted to 28.69%. As to `O=C(NCCn1cnc(C2CCCC2)cc1=O)c1ccc(=O)[nH]n1`, the “Percent Effect” value (10 µM) came out at -2.574%. As for `CCC(=O)N1CCCN(C(=O)C(N)C(C)(C)C)CC1` (stereo not given), the “Percent Effect” value (50 µM) is recorded as 9.824%. `CC(Cc1ccco1)NS(=O)(=O)N1CCOCC1` (stereo not given): under “50 µM”, the “Percent Effect” value was found to be 99.87%. With `CCn1nc(C)c(NC(=O)c2cc(NC(=O)C3CC3)n(C)n2)c1C`, the “Percent Effect” value (10 µM) is 0.1763%. On to `CC(C)C(NC(=O)c1ccco1)C(=O)N1CCOCC1` (stereo not given), for which, for the setting “50 µM”, the “Percent Effect” value is on record as -3.141%. With `COCC(=O)N[C@H]1CN(CCS(C)(=O)=O)C[C@@H]1C(C)C`, the “Percent Effect” value (50 µM) is -7.194%.

Consider `CCN(C)C(=O)CNc1ccccc1S(=O)(=O)CC`, for which, under “50 µM”, the “Percent Effect” value is -2.619%.

As for `CCc1nc(Nc2ccc(C(=O)NC)cc2)c2c(n1)c(C)nn2CC`, for the setting “10 µM”, the “Percent Effect” value amounted to 64.18%. As to `CN(C)C(=O)N1CC2(CCOCC2)c2cc(NS(=O)(=O)C3CC3)ccc21`, the “Percent Effect” value (10 µM) is given as -3.564%. Still for that read-out and setting: to `N#Cc1ccc(NCc2cccc(OCC3CCCO3)c2)nc1` (stereo not given) belongs -17.65%; to `N#Cc1c(Cl)nsc1NCc1cccnc1OC1CCCC1`, 78.06%. As for `CCCn1c(N2CCCCC2)nc2c(C)nn(C)c2c1=O`, the “Percent Effect” value (10 µM) worked out at 85.32%. In the case of `CC1(C)CCN(C(=O)Nc2ccsc2)CCS1(=O)=O`, for the setting “50 µM”, the “Percent Effect” value was 14.26%. In the case of `CC(=O)Cc1ccn(C(C)C)n1`, under “50 µM”, the “Percent Effect” value is listed as -14.04%. On to `CCc1ccccc1-n1c(CNC)n[nH]c1=O`, for which, where the note is “50 µM”, the “Percent Effect” value stood at 9.34%. `Cc1nc(N2CCN(C(=O)C3CC3)CC2)c2c(n1)c(C)nn2C`: the “Percent Effect” value (10 µM) is given as 0.4782%. As for `CCn1c(SCC(=O)O)nnc1C(C)NC(=O)c1ccc(Cl)cc1` (stereo not given), under “10 µM”, the “Percent Effect” value is given as 60.13%.

As for `CC(C)C(=O)N1CCN(c2ncnc3cc4c(cc23)OCCO4)CC1`, for the setting “10 µM”, the “Percent Effect” value is on record as 49.63%. On to `CC1CCCN(CCCN)C1` (stereo not given), for which the “Percent Effect” value (50 µM) was 8.539%. Still for that read-out and setting: in the case of `CN(C)C(=O)C1CCN(Cc2ccccc2F)CC1` it was -0.8921%; in that of `O=S(=O)(CCN1CCC(CO)CC1)c1ccccc1`, -26.81%. `Cc1cc(CN)nc(N2CCCC2)n1`: the “Percent Effect” value (50 µM) is -18.34%.
